Values joined by “and” are separate entries in the source; they are usually repeats but may differ in a detail not shown here. Equal entries are not always repeated. Records with an inconclusive call do not appear. A call without a number means that no potency is given here. Active and inactive are the calls of the source. Unless noted, the call rests on the fitted dose curve; in most records, active means well fitted curve in the direction sought with a large enough effect in the repeat runs; inconclusive means weak or mixed curves; inactive means no such curve, though single readings can be large; an effect the other way counts as inactive or inconclusive.
Legend:
[1] = qHTS assay to identify small molecule antagonists of the glucocorticoid receptor (GR) signaling pathway - cell viability counter screen (AID 720693); further: nearly all actives have a fitted effect of over 55% in size
[2] = qHTS assay for identifying genotoxic compounds that show differential cytotoxicity against isogenic chicken DT40 cell lines with known DNA damage response pathways - wild type cell line (AID 743012); further: nearly all actives have a fitted effect of over 60% in size
Summary of the method: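 Quantitative HTS on parental DT40 cells: 40 h compound treatment at 37 C/5% CO2, with viability then determined by CellTiter-Glo luminescence. Values serve as the DNA repair-proficient reference for differential cytotoxicity.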

[3] = qHTS assay for identifying genotoxic compounds that show differential cytotoxicity against isogenic chicken DT40 cell lines with known DNA damage response pathways - Rev3 mutant cell line (AID 743014); further: nearly all actives have a fitted effect of over 55% in size
[4] = qHTS assay to identify small molecule antagonists of the androgen receptor (AR) signaling pathway - cell viability counter screen (AID 743033; further: nearly all actives have a fitted effect of over 45% in size)
[5] = qHTS assay to identify small molecule antagonists of the androgen receptor (AR) signaling pathway using the MDA cell line - cell viability counter screen (AID 743041; further: nearly all actives have a fitted effect of over 45% in size)
Summary of the method: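 Cells were plated at 3,000 per well and left 5 h. Compounds in DMSO were then pinned in, followed by R1881. After 16 h at 37C, CellTiter-Fluor fluorescence gave viability.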

[6] = qHTS assay for identifying genotoxic compounds that show differential cytotoxicity against isogenic chicken DT40 cell lines with known DNA damage response pathways - Rad54/Ku70 mutant cell line (AID 743015); further: nearly all actives have a fitted effect of over 60% in size
[7] = target: Androgen receptor (Homo sapiens) (UniProt P10275); test: qHTS assay to identify small molecule antagonists of the androgen receptor (AR) signaling pathway (AID 743035; active means well fitted inhibition curve with a large enough effect in the signal ratio in the repeat runs, not every such curve was filed as active; the % refers to the signal ratio)
Summary of the method: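 Cell line: GeneBLAzer AR-UAS-bla GripTite (HEK293). Stimulus: R1881 added after compound. Exposure: 16 h, 37C, 5% CO2. Readout: LiveBLAzer B/G FRET fluorescence after 2 h at room temperature.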

[8] = target: Androgen receptor (Homo sapiens) (UniProt P10275); test: qHTS assay to identify small molecule agonists of the androgen receptor (AR) signaling pathway (AID 743036; active means well fitted activation curve with a large enough effect in the signal ratio in the repeat runs, with a control signal flat, not every such curve was filed as active; the % refers to the signal ratio)
Summary of the method: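 Activation was read as beta-lactamase FRET signal from LiveBLAzer B/G substrate, added for 2 h at room temperature. Before that, GeneBLAzer AR-UAS-bla GripTite (HEK293) cells had 16 h compound exposure at 37C.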

[9] = target: Androgen receptor (Homo sapiens) (UniProt P10275); test: qHTS assay to identify small molecule agonists of the androgen receptor (AR) signaling pathway using the MDA cell line (AID 743040; further: nearly all actives have a fitted effect of over 20% in size); settings: MDA-kb2 AR-luc cells, MMTV luciferase, 16 h; activity change: at 70.3 µM (top of the series), active compounds read high
Summary of the method: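 Cells plated, 5 h at 37C/0% CO2; compound or DMSO pinned; 16 h at 37C; ONE-Glo added; luminescence measured after 30 min at room temperature. Reporter line: MDA-kb2 with MMTV-luciferase responsive to AR and GR.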

[10] = target: Androgen receptor (Homo sapiens) (UniProt P10275); test: qHTS assay to identify small molecule antagonists of the androgen receptor (AR) signaling pathway using the MDA cell line (AID 743042; further: nearly all actives have a fitted effect of over 55% in size)
Summary of the method: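 Antagonist mode: compounds plus R1881 agonist added to MDA-kb2 AR-luc cells, incubated 16 h at 37C. Luciferase reporter luminescence quantified, with multiplexed CellTiter-Fluor readout for cell viability.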
Potency means the concentration at half of the fitted maximal effect.

Sequence of Androgen receptor (Homo sapiens) (P10275 whole entry, looked up): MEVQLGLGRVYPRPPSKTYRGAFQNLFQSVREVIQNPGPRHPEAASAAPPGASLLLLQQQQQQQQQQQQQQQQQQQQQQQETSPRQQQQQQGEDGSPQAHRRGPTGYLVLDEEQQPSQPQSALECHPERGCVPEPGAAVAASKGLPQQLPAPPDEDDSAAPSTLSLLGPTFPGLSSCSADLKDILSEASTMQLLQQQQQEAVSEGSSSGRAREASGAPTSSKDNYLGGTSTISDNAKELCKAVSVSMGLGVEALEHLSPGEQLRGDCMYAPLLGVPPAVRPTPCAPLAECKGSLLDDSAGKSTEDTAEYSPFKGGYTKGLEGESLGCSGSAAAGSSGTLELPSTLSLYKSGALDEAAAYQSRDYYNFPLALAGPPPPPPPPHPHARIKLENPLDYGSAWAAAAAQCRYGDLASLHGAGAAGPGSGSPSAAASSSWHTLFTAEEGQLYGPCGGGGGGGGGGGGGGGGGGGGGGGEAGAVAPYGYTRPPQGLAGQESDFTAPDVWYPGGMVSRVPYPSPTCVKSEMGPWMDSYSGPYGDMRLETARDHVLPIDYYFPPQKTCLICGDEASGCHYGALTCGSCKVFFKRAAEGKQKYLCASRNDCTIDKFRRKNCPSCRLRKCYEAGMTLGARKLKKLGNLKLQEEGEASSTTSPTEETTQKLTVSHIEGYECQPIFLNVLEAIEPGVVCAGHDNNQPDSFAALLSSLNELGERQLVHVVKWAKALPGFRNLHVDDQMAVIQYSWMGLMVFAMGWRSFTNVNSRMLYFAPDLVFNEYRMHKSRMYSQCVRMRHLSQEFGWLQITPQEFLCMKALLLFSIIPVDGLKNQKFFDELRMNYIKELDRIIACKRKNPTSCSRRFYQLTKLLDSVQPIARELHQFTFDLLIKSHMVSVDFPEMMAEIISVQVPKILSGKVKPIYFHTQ

| SMILES | Potency [1] | Potency [2] | Potency [3] | Potency [4] | Potency [5] | Potency [6] | Potency [7] | Potency [8] | Potency [9] | Potency [10] |
| --- | --- | --- | --- | --- | --- | --- | --- | --- | --- | --- |
| C=C(C)C(=O)OCCCCOC(=O)C(=C)C | inactive | inactive | inactive | inactive |  |  |  |  |  |  |
| N#CC(C#N)=C(C#N)C#N | inactive | inactive | inactive | inactive | inactive |  |  |  |  |  |
| C[C@H](N)[C@H](O)c1ccc(O)c(O)c1 | inactive | 13.3 µM (active) | 11.9 µM (active) | inactive |  |  |  |  |  |  |
| O=C(O)C(O)C(O)C(=O)O (stereo unspecified) | inactive | inactive |  | inactive |  | inactive |  |  |  |  |
| O=C(N/N=C/c1ccc([N+](=O)[O-])o1)c1cc([N+](=O)[O-])cc([N+](=O)[O-])c1O | inactive | inactive |  |  |  | inactive |  |  |  |  |
| CCCCCBr | inactive | inactive | inactive | inactive |  |  | inactive | inactive | inactive | inactive |
| CCCCC(CC)COC(=O)c1c(Br)c(Br)c(Br)c(Br)c1C(=O)OCC(CC)CCCC (stereo unspecified) | inactive | inactive |  | inactive |  | inactive |  |  |  |  |
| COc1ccc(C(=O)c2c(C)n(CCN3CCOCC3)c3ccccc23)cc1 | inactive | 26.6 µM (active) | 26.6 µM (active) |  | inactive | 29.8 µM (active) |  |  |  |  |
| OCCSSCCO | inactive | inactive | inactive |  | inactive |  |  |  |  |  |
| C[C@@H]1C[C@@H]([C@H](O)CC2CC(=O)NC(=O)C2)C(=O)[C@@H](C)C1 | inactive | 59.6 nM (active) and 108 nM (active) | 119 nM (active) and 60.8 nM (active) | 379 nM (active) and 97.2 nM (active) | inactive |  |  |  |  |  |
| C[CH2][Hg][S]c1ccccc1C(=O)O | 7.56 µM (active) and 6.16 µM (active) | 376 nM (active) and 172 nM (active) | 596 nM (active) and 137 nM (active) | 10.7 µM (active) and 4.9 µM (active) | 9.87 µM (active) and 8.63 µM (active) |  | 9.52 µM (active) and 3.09 µM (active) |  | inactive | 9.44 µM (active) and 7.7 µM (active) |
| CC1(C)CC(=O)CC(C)(C)N1[O] | inactive | inactive | inactive | inactive | inactive |  |  |  |  |  |
| Cc1ncc(C[n+]2csc(CCO)c2C)c(N)n1 | inactive | inactive | inactive | inactive | inactive |  |  |  |  |  |
| CCC1(CCC(C)C)C(=O)NC(=O)NC1=O | inactive | inactive | inactive | inactive | inactive |  | inactive |  | inactive | inactive |
| O=[N+]([O-])O[C@H]1CO[C@H]2[C@@H]1OC[C@H]2O[N+](=O)[O-] | inactive | inactive | inactive | inactive | inactive |  |  |  |  |  |
| Cc1nc2ccccc2c(=O)n1-c1ccccc1Cl | inactive | 42.4 µM (active) | 59.8 µM (active) | inactive |  |  |  |  |  |  |

| SMILES | Potency [1] | Potency [2] | Potency [3] | Potency [4] | Potency [5] | Potency [6] | Potency [7] | Potency [8] | Potency [9] | Potency [10] |
| --- | --- | --- | --- | --- | --- | --- | --- | --- | --- | --- |
| CCCCCCCCCCCC[N+](C)(C)CCOc1ccccc1 | 17.4 µM (active) | 1.88 µM (active) and 6.11 µM (active) | 2.37 µM (active) and 3.86 µM (active) | 23.9 µM (active) and 15.5 µM (active) |  |  |  |  |  |  |
| O=C(Cl)OCCOCCOC(=O)Cl | inactive | inactive | inactive | inactive | inactive |  |  | inactive | inactive | inactive |
| Nc1c(Br)cc(Br)c2c1C(=O)c1ccccc1C2=O | inactive | inactive | inactive | inactive | inactive |  |  | inactive | inactive | inactive |
| O=C(Cc1ccccc1)c1ccccc1 | inactive | inactive | inactive | inactive |  |  |  |  |  |  |
| CCCCC(CC)CO[N+](=O)[O-] (stereo unspecified) | inactive | inactive |  | inactive |  | inactive |  |  |  |  |
| Oc1cccc(Cl)c1 | inactive | inactive | inactive | inactive | inactive |  |  |  |  |  |
| Nc1ccccc1C(=O)OCCc1ccccc1 | inactive | inactive | inactive |  | inactive |  |  |  |  |  |
| CN1C(=O)CN=C(c2ccccc2)c2cc([N+](=O)[O-])ccc21 | inactive | inactive | inactive | inactive | inactive |  |  | inactive | 1.88 µM (active) | inactive |
| C=CC(=O)NC(C)(C)CC(C)=O | inactive | inactive |  | inactive | inactive |  |  |  |  |  |
| O=C(NCNC(=O)NC1C(=O)NC(=O)N1CO)NC1C(=O)NC(=O)N1CO (stereo unspecified) | inactive | inactive |  | inactive | inactive |  | inactive | inactive | inactive | inactive |
| CCOP(=S)(OCC)SCSc1cc(Cl)ccc1Cl | inactive | inactive |  | inactive | inactive | inactive |  |  |  |  |
| CCCC[N+](CCCC)(CCCC)CCCC | inactive | 4.32 µM (active) |  | inactive | inactive | 2.43 µM (active) |  |  |  |  |
| CCC1(C2=NCCN2)Cc2ccccc2O1 (stereo unspecified) | inactive | 5.31 µM (active) |  | inactive | inactive | 6.68 µM (active) | 19 µM (active) | 23.9 µM (active) | inactive | inactive |
| O=C(Cc1ccccc1)OCCc1ccccc1 | inactive | 68.6 µM (active) |  | inactive | inactive | 61.1 µM (active) |  |  |  |  |
| CN(C)C(=O)Nc1cccc(OC(=O)NC(C)(C)C)c1 | inactive | inactive |  | inactive | inactive | inactive |  |  |  |  |
| Cc1cnc(C2=NC(C)(C(C)C)C(=O)N2)c(C(=O)O)c1 (stereo unspecified) | inactive | inactive |  | inactive | inactive | inactive | inactive | inactive | inactive | inactive |
